VHR inh abs – blocks human VHR1 dual specificity phosphatase; recombinant VHR phosphatase, pNPP absorbance; inhibition, % at 13.3 µM; hit rate 0.52% among 290,000; in the data active = inhibition above about 50%
Target sequence (P51452 whole entry, looked up): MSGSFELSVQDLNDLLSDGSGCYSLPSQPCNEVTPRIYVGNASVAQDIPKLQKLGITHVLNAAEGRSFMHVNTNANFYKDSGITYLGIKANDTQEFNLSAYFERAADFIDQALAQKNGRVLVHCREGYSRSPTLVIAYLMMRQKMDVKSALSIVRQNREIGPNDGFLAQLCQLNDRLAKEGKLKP
FBA Mtb inh – inhibits M. tuberculosis FBA enzyme | purified M. tuberculosis FBA, fluorescence read-out | P9WQA3 | hit rate 2.3% among 360,000 | inhibition, % at 1 µM; in the data active = inhibition above about 27%;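 note: 0% = vehicle and 100% = reference inhibitor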
Target sequence (P9WQA3 whole entry, looked up): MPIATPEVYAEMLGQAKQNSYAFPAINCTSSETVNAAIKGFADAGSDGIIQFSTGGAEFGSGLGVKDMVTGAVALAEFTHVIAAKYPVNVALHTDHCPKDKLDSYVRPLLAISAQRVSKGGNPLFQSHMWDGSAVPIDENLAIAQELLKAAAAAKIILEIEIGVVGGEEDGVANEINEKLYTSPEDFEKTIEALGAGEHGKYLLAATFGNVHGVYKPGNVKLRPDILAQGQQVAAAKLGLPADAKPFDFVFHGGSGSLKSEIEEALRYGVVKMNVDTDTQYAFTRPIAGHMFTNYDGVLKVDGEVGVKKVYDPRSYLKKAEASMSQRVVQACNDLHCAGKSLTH
3CLpro inhibitor – SARS-CoV 3CLpro protease inhibition. P0C6X7. recombinant SARS-CoV 3CLpro, quenched FRET peptide cleavage. inhibition, % at 6 µM. hit rate 0.14% among 290,000. AID 1706; in the data active = inhibition above about 12%
GDH-TPI inh – GDH-TPI coupled enzyme inhibition counter-screen. hit rate 1.2% among 360,000. AID 588335. inhibition, % at 4.8 µM. GDH-TPI coupled enzyme counterscreen, NADH absorbance;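 note: 0% = DMSO wells and 100% = wells lacking the enzyme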
CCHF vOTU inh-1 – blocks the CCHF virus ovarian tumor domain protease | CCHFV vOTU protease, Pep-AMC fluorescence | inhibition, % at 11.5 µM | hit rate 0.55% among 370,000 | AID 651958; note: 0% = vehicle wells with enzyme and 100% = no enzyme wells
RecA intein inh – inhibitors of M. tuberculosis RecA intein splicing. inhibition, % (test concentration not listed). cell-free RecA intein splicing, fluorescence. P9WHJ3. hit rate 0.75% among 290,000; in the data active = inhibition above about 30%;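 note: 0% = vehicle wells and 100% = reference inhibitor control wells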
CCHF vOTU inh-2 – CCHFV vOTU protease inhibition, confirmation. hit rate 17% among 1,900. shares compounds with CCHF vOTU inh-1. inhibition, % at 11.5 µM. Recombinant CCHFV vOTU, Pep-AMC fluorescence
An asterisk follows results filed as active; nt = not tested or not shown. This is a sample that favours compounds with a hit; in the whole collection about 4.7% have one here. Cut-off read from the data, not from the text of the source, unless noted: active = inhibition above about 30%; inactive = the rest.

SMILES | VHR inh abs | FBA Mtb inh | 3CLpro inhibitor | GDH-TPI inh | CCHF vOTU inh-1 | RecA intein inh | CCHF vOTU inh-2
O=C(NCc1ccc(OC(F)(F)F)cc1)C1CC(c2ccccc2C(F)(F)F)=NO1 (configuration not stated) | 22.5 | -1.3 | nt | -2.6 | 37.2* | -0.3 | 4.9
O=C1NC(=O)C(Cc2ccccc2)(c2cccnc2)N1 (configuration not stated) | 24.9 | 4.1 | -2.4 | 9.4 | -9.1 | -3.4 | nt
COc1cccc(CNC(=O)CSCc2cnn(-c3ccccc3)c2-n2cccc2)c1 | 14.6 | 3.4 | 1.7 | 5.7 | 36.4* | 10.6 | 7.0
c1cc2c3c(cccc3c1)NC1(CCCCC1)N2 | 28.3 | -2.0 | 0.3 | 12.8 | 29.5* | 21.8 | 16.8
Cc1cnc(C)c(Nc2nc(C(N)Cc3ccc(Cl)cc3)cs2)n1 (configuration not stated) | nt | -0.8 | nt | 3.6 | 17.1 | nt | nt
CC(=O)Nc1ccc(S(=O)(=O)NC2=C(N3CCN(C)CC3)C(=O)c3ccccc3C2=O)cc1 | -3.6 | 1.7 | 1.2 | 10.4 | 52.8* | 6.7 | 29.5*
CC(C)CN1C(=O)[C@@]2(CC(=O)N(C)C2c2ccccc2)c2cc(-n3cc(C(C)(C)O)nn3)ccc21 (some centres not stated) | nt | nt | nt | nt | -6.5 | nt | nt
CCCCN(C=O)c1c(CC)nc2c(OCCOc3ccccc3)cccn12 | nt | 3.9 | nt | 16.4 | 6.5 | nt | nt
CN(C)c1cc(Cl)c2nonc2c1N | -22.5 | 0.4 | -2.4 | 6.1 | 70.8* | 5.8 | 3.0
CC(C)(C)C(=O)[C@@H]1[C@@H]2C(=O)N(C3CCCCC3)C(=O)[C@@H]2[C@H]2c3ccccc3C=CN12 | -5.5 | -0.8 | 0.3 | 10.1 | 32.9* | nt | 13.2
CCOC(=O)Nc1sc(NS(=O)(=O)c2ccccc2)nc1C | 23.2 | 2.1 | -0.8 | 5.5 | -6.5 | -0.8 | nt
O=C(N/N=C/c1ccsc1)c1ccccn1 | -1.4 | 5.8 | -5.2 | 7.9 | -4.4 | -5.6 | nt
CCn1c(=O)c(C(=O)CN(C)CC(=O)Nc2cccc(F)c2)c(N)n(Cc2ccccc2)c1=O | nt | 0.8 | nt | -8.2 | 29.9* | nt | -16.2
CCOC(=O)C1=C(COC(=O)c2ccc([N+](=O)[O-])o2)NC(=O)NC1C (configuration not stated) | nt | -2.0 | nt | 4.6 | 13.7 | nt | nt
Cc1nnc(N/N=C/c2cc([N+](=O)[O-])c(N3CCC(C)CC3)cc2N2CCC(C)CC2)n1N | 0.3 | 1.6 | 2.7 | 9.2 | 96.2* | 21.2 | -3.4
CCSc1n[nH]c(=O)n1C | nt | nt | nt | nt | 20.4 | nt | nt
Cc1ccc(S(=O)(=O)N2[C@@H](c3ccccc3)C(C(=O)O)=CC[C@H]2c2ccc(C(C)C)cc2)cc1 | nt | -1.4 | nt | 0.8 | 30.4* | nt | 2.3
COc1ccc(N2C(=O)c3ccccc3C2=O)cc1 | 30.5 | 4.7 | 1.4 | 12.2 | -7.1 | 1.8 | nt
CCCN(C(=O)Cc1nc(N)n[nH]1)C1(C(=O)Nc2c(C)cccc2C)CCCCC1 | -2.0 | 0.7 | -0.3 | -0.9 | 38.5* | -2.3 | -23.8
Nc1[nH]c(C(=O)c2ccccc2)c(-c2ccccn2)c1C(=O)c1c[nH]c2ccccc12 | nt | nt | nt | nt | 1.2 | nt | nt
O=C(N/N=C/c1ccc(Br)o1)/C(=C/c1ccc([N+](=O)[O-])cc1)NC(=O)c1ccccc1 | 20.9 | 2.8 | -0.4 | 46.5* | 37.7* | 9.8 | -4.7
O=C(NCC(=O)N1CCCC1)NN=Cc1ccccc1O | nt | 6.8 | nt | nt | -10.4 | nt | nt
CC(C)c1[nH]nc2c1C(c1cccc(C(F)(F)F)c1)N(c1ccccc1)C2=O (configuration not stated) | nt | nt | nt | nt | 34.4* | nt | 3.0
CC(C)=CCC[C@H](C)CC1Cc2[nH]c(=S)[nH]c(=O)c2C(c2ccc(Cl)cc2)O1 (some centres not stated) | nt | nt | nt | nt | 30.1* | nt | -7.8
CC1(CC(=O)N/N=C/c2cc([N+](=O)[O-])c(O)cc2O)OCCO1 | 14.7 | -7.0 | 8.8 | 17.7 | 20.8 | -2.0 | nt
SMILES | VHR inh abs | FBA Mtb inh | 3CLpro inhibitor | GDH-TPI inh | CCHF vOTU inh-1 | RecA intein inh | CCHF vOTU inh-2
CCc1nnc(N/N=C/c2ccc(N3CCC(C)CC3)c([N+](=O)[O-])c2)n1N | 2.9 | -5.3 | 7.9 | 25.9 | 88.0* | 26.6 | -4.7
COC(=O)C1(C(=O)OC)C[C@H](/C=C/c2ccccc2)N(Cc2ccccc2OC)[C@@H]1c1ccc(F)cc1 | nt | nt | nt | nt | 31.2* | nt | -6.0
COc1ccccc1N(C)S(=O)(=O)c1ccc(C(=O)NCc2ccccc2CN2CCCC2)cc1 | nt | -2.5 | nt | -1.8 | 11.2 | nt | nt
NS(=O)(=O)c1ccc(NC(=S)NC(=O)/C=C/c2ccco2)cc1 | -6.7 | 1.0 | -1.6 | 19.6 | 19.8 | 0.3 | nt
CCN(C(=O)COc1ccc(C)cc1OC)c1cccc2ccccc12 | nt | -0.7 | nt | 2.2 | 6.4 | nt | nt
CC(C)Cn1c(N)c(C(=O)COC(=O)c2c(O)c(Cl)cc(Cl)c2Cl)c(=O)n(C)c1=O | nt | 4.6 | nt | -2.5 | 41.1* | nt | -5.3
O=C(CSCc1ccc(Cl)cc1)N/N=C/c1c(Cl)cccc1Cl | 1.2 | 0.0 | 1.3 | -3.3 | -5.4 | 2.7 | nt
Cc1ccc(S(=O)(=O)N2[C@@H](c3ccc(Br)cc3)C(C(=O)O)=CC[C@H]2c2ccc(Cl)c(Cl)c2)cc1 | nt | -2.3 | nt | -2.8 | 32.1* | nt | 9.3
COc1ccc(OC)c(S(=O)(=O)N2CCC3(CC2)OCCN3S(=O)(=O)c2ccccc2)c1 | nt | 2.6 | nt | -5.5 | 34.1* | 0.1 | -9.9
COc1cc(C(N)=O)ccc1OCc1ccccc1 | 17.8 | 1.1 | 0.5 | 3.1 | 29.9* | -5.0 | -27.0
Cc1ccc(-n2nc(-c3ccco3)cc2C(=O)O)c(C)c1 | 5.3 | 0.6 | -0.9 | 6.7 | 9.8 | 9.5 | nt
CCCCCCCCNS(=O)(=O)/C=C/c1ccccc1CNC(=O)OC(C)(C)C | nt | nt | nt | nt | 36.3* | nt | 16.1
C=C(C)COc1ccc(-c2nc(N)ncc2-c2ccc(OC)cc2)c(O)c1 | 19.1 | nt | 5.1 | nt | 29.8* | 4.8 | -8.0
C/C(=N\NC(=O)COc1cccc(C)c1)c1ccc2ccccc2c1O | 5.5 | -0.2 | -0.6 | 5.8 | 6.8 | -3.2 | nt
CCOC(=O)[C@@H]1CSCCS(=O)(=O)N1C(=O)[C@H](CCSC)NC(=O)OC(C)(C)C | nt | nt | nt | nt | 7.0 | nt | nt
O=C(COC(=O)c1cc2ccccc2cc1O)Nc1ccccc1F | nt | -1.7 | nt | 6.7 | 30.9* | nt | -23.6
CCOC(=O)c1nn(-c2ccccc2)c(=O)c(C#N)c1C | 4.0 | 1.9 | 0.2 | 30.6 | 12.6 | 25.3 | nt

Bioassay records deposited in PubChem by several laboratories.
